Compound activity (PubChem)
VDR inh = blocks the human vitamin D receptor; VDR-SRC2-3 peptide fluorescence polarization, 2 h; Potency, µM, usual class: inhibitors; 0.93% of 400,000 active
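The screen uses fluorescence polarization to detect compounds that interfere with recruitment of the SRC2-3 coactivator peptide to VDR; plates are read after 2 h at room temperature.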
BAZ2B block = BAZ2B (human) inhibition. AID 504333. AlphaScreen BAZ2B-H3K14Ac peptide displacement. Potency, µM (top dose mostly 114 µM), actives largely listed as inhibitors. Q9UIF8. 4.4% of 360,000 active; note: nearly all actives have a fitted effect of over 60% in size
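In this displacement format the biotinylated H3(5-23) peptide acetylated at Lys14 serves as ligand at 50 nM, with BAZ2B at 50 nM in PBS pH 7.4 containing 0.01% Tween-20. Donor and acceptor beads are 10 ug/mL final.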
G9a block = blocks human histone lysine methyltransferase G9a; G9a H3K9 monomethylation, AlphaScreen, 2 h; 8.8% of 350,000 active; Q96KQ7; Potency, µM (top dose mostly 102 µM), most hits filed as inhibitors; note: nearly all actives have a fitted effect of over 75% in size
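Using a bead-based AlphaScreen, monomethylated H3K9 product from 2 h room-temperature reactions (G9a 20 nM, peptide 500 nM, SAM 20 uM) was detected with 0.5 ug/mL rabbit anti-H3K9me1 antibody.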
JMJD2A Tudor inh = inhibitors of human JMJD2A Tudor domain; O75164; 4.4% of 390,000 active; Potency, µM (top dose mostly 114 µM), most hits filed as inhibitors; AlphaScreen JMJD2A-Tudor / H3K4me3 peptide binding; note: nearly all actives have a fitted effect of over 50% in size
PLK1 PBD inh = inhibitors of human PLK1 polo-box domain binding. P53350. Potency, µM, usual class: inhibitors. 2.8% of 360,000 active. Plk1 PBD binding of FITC phosphopeptide, fluorescence polarization. AID 720504; note: series mostly up to about 57 µM; nearly all actives have a fitted effect of over 65% in size
Target sequence (P53350 whole entry, looked up, the tested form may be a part): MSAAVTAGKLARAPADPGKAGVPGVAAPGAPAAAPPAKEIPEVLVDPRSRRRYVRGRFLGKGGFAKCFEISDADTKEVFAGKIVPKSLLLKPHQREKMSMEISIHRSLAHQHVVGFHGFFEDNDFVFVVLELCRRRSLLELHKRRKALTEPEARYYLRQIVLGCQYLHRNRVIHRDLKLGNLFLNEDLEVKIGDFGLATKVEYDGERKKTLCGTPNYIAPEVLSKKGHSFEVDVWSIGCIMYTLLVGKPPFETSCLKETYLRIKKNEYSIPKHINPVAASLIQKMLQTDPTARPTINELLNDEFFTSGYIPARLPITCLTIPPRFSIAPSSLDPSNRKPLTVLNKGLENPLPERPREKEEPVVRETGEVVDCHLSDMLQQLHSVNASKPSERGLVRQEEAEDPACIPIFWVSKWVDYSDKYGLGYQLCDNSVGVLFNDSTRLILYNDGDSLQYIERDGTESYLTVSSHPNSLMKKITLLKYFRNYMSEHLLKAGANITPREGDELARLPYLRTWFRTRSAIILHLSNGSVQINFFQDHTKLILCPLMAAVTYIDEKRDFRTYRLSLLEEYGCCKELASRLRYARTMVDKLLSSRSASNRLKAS
HP1b chromo inh = blocks HP1-beta chromodomain binding to methylated histone tails; P83916; AlphaScreen HP1-beta / biotin-H3K9me3 peptide binding; Potency, µM (doses to about 114 µM), actives largely listed as inhibitors; 0.56% of 390,000 active; note: nearly all actives have a fitted effect of over 70% in size
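AlphaScreen: HP1-beta (50 nM) preformed 30 min with biotin-H3(1-18)K9me3 peptide (50 nM) in PBS pH 7.4, 0.01% Tween-20. Compound added for 30 min at RT, then streptavidin donor/nickel chelate acceptor beads (10 ug/mL) for 30 min.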
Each line names hits and unclear results; the compound was inactive in the other large screens. Compounds with a hit are over-represented: about 11% of the library has one in this group of screens. Calls come from the whole dose curve; as a rule, active = well fitted curve in the direction sought with a large enough effect; inconclusive = small, poorly fitted or top-dose-only effect, or another doubt; inactive = no such curve, though single readings can be large; an effect the other way counts as inactive or inconclusive.

CC1C/C(=C/c2cccs2)C(=O)/C(=C/c2cccs2)C1 (stereo not drawn)	BAZ2B block inconclusive, G9a block 35µM, JMJD2A Tudor inh inconclusive, HP1b chromo inh inconclusive
O=C(Cn1cncn1)NCCC(c1ccccc1)c1ccccc1	none (no result: G9a block)
CSc1ccc(S(=O)(=O)N2CCC(C(=O)Nc3ccc(NC(C)=O)cc3)CC2)cc1	G9a block 40µM
CCNc1ccc(S(=O)(=O)N(C)C)cc1NCC(=O)Nc1ccc(Br)cc1F	BAZ2B block inconclusive, G9a block 14µM, JMJD2A Tudor inh inconclusive
O=C(N/N=C/c1ccc2c(c1)OCO2)c1ccc2c(c1)OCCO2	none
Cc1c(C(=O)Nc2ccc(Cl)cc2)c2ccccn2c1CCc1ccncc1	G9a block 14µM
O=C(CCn1c(=O)c2sccc2n(Cc2ccccc2F)c1=O)NCc1ccc2c(c1)OCO2	none (no result: PLK1 PBD inh)
O=C(CCC(=O)N1CCN(c2ccc(O)cc2)CC1)c1cccs1	G9a block 13µM
COc1ccc(-c2cc(C(F)(F)F)nc(SCc3cccc(C(=O)O)c3)n2)cc1	JMJD2A Tudor inh inconclusive, PLK1 PBD inh 21µM
COc1ccc(C2Nc3ccccc3C(=O)N2Cc2ccco2)cc1COc1c(C)cccc1C (stereo not drawn)	VDR inh 14µM, JMJD2A Tudor inh inconclusive (no result: BAZ2B block, G9a block, PLK1 PBD inh)
O=C(c1cnccn1)N1CCC2(CCN(Cc3ccccc3)CC2)CC1	none (no result: BAZ2B block, JMJD2A Tudor inh, PLK1 PBD inh, HP1b chromo inh)
Cc1c(C)c2ccc(OCC(=O)NCCN3CCOCC3)cc2oc1=O	none
CCOC(=O)c1sc(-c2ccc(C)cc2)c(C#N)c1C	G9a block 40µM, PLK1 PBD inh 24µM
COc1ccc(N2CCN(c3nc(Nc4ccc(C)c(F)c4)nc(N4CCCC4)n3)CC2)cc1	BAZ2B block 7.94µM, G9a block 7.08µM, JMJD2A Tudor inh inconclusive, HP1b chromo inh inconclusive
O=C(CN1CCN(S(=O)(=O)c2ccc3ccccc3c2)CC1)Nc1ccc(N2CCOCC2)cc1	G9a block 40µM
C=CCn1c(N2CCN(c3ccc(OC)cc3)CC2)nc2c1c(=O)[nH]c(=O)n2C	G9a block 50µM
O=C(Nc1cc(-c2nc3ncccc3o2)ccc1Cl)c1ccc2c(c1)OCO2	none
CC1Cc2ccccc2N1C(=O)c1cnc2n(c1=O)CCS2 (stereo not drawn)	G9a block 44.7µM
C[C@@H]1CC[C@]2(C(=O)O)CC[C@]3(C)C(=CCC4[C@@]5(C)C[C@@H](O)[C@H](O)[C@@](C)(CO)C5[C@H](O)C[C@]43C)C2[C@H]1C (stereo partly drawn)	none (no result: BAZ2B block, JMJD2A Tudor inh, PLK1 PBD inh, HP1b chromo inh)
O=C(O)c1cnccn1	BAZ2B block 45µM, G9a block 8.9µM, JMJD2A Tudor inh 25µM, HP1b chromo inh inconclusive
Cc1ncc(CO)c(/C=N/NC(=O)c2cc(Br)ccc2O)c1O	BAZ2B block 11µM, JMJD2A Tudor inh 79µM
Cc1cccc(-c2nc(S(=O)(=O)c3ccccc3)c(N3CCOCC3)o2)c1	G9a block inconclusive
O=C(C1CC1)N1CCc2cc(Br)cc(S(=O)(=O)NCCCN3CCCC3)c21	G9a block 50.1µM, JMJD2A Tudor inh inconclusive
O=C(COc1ccc(Br)cc1)NNC(=S)NC(=O)c1ccccc1[N+](=O)[O-]	G9a block inconclusive
CCOc1ccc(CNC(=O)c2ccc3c(c2)c(C)c(C)n3C)cc1	BAZ2B block 40µM, JMJD2A Tudor inh inconclusive (no result: PLK1 PBD inh)
O=C(Nc1nc(-c2ccc(F)c(F)c2)cs1)C1=COCCO1	none
COCCCn1c(=S)[nH]c2ccc(N3CCOCC3)cc2c1=O	G9a block inconclusive, JMJD2A Tudor inh inconclusive
CC1(C(=O)O)CCC(C(=O)Nc2cccc(F)c2)C1(C)C (stereo not drawn)	none
Cc1c(C(=O)NN)sc(-c2ccccc2)c1C#N	none (no result: BAZ2B block)
Cc1c(C)n(Cc2ccc(F)cc2)c2ccc(C(=O)NCc3ccco3)cc12	JMJD2A Tudor inh inconclusive (no result: PLK1 PBD inh)
CCOC(=O)CC(NS(=O)(=O)c1ccc2[nH]c3c(c2c1)CCCC3)c1ccccc1Cl (stereo not drawn)	BAZ2B block 35µM, G9a block 6.3µM, JMJD2A Tudor inh 35µM, HP1b chromo inh inconclusive (no result: PLK1 PBD inh)
CCCC(=O)NC(=S)Nc1cccc(NC(=O)c2ccccc2)c1	none (no result: G9a block)
Cc1ccc(S(=O)(=O)N2CCN(Cc3ccccc3Cl)CC2)cc1	VDR inh inconclusive, BAZ2B block 44.7µM, G9a block 1.26µM, JMJD2A Tudor inh 5.01µM, HP1b chromo inh inconclusive (no result: PLK1 PBD inh)
CC(=O)c1ccc(OCC(=O)OCC(=O)Nc2sccc2C(N)=O)cc1	none
O=C1CN=C(Nc2ccccc2Cl)N1Cc1ccc2c(c1)OCO2	VDR inh inconclusive, G9a block inconclusive, JMJD2A Tudor inh 89µM
CCOC(=O)CSc1cc(C)nc(NC(C)=O)n1	none
COc1ccc(NC(=S)Nc2ncccc2C)cc1OC	BAZ2B block inconclusive, G9a block 22µM, JMJD2A Tudor inh inconclusive, HP1b chromo inh inconclusive
O=C(Nc1ccc2c(c1)OCCO2)c1cc2sccc2n1Cc1ccccc1	BAZ2B block inconclusive
COc1ccccc1NC(=O)c1ccc(NC(=O)CSc2n[nH]c(N)n2)cc1	G9a block inconclusive, PLK1 PBD inh 30µM
O=C(Nc1ccc2c(c1)CCC2)Nc1ccccc1F	none
CN1C=CC=C/C1=C1/SC(=S)N(Cc2ccccc2)C1=O	BAZ2B block 40µM, G9a block inconclusive, JMJD2A Tudor inh inconclusive, HP1b chromo inh inconclusive
Cc1ccc(-c2nn3c(-c4ccco4)nnc3c3ccccc23)cc1S(=O)(=O)NCC1CCCO1 (stereo not drawn)	G9a block 20µM
Cc1cc(N2C(=O)C(O)=C(C(=O)c3cc4ccccc4o3)C2c2ccc(Br)cc2)no1 (stereo not drawn)	VDR inh inconclusive, BAZ2B block inconclusive, G9a block 1.6µM, JMJD2A Tudor inh inconclusive, PLK1 PBD inh 21µM
Fc1ccc(-n2c(-c3ccc4c(c3)OCO4)n[nH]c2=S)cc1Cl	G9a block 1.4µM
COc1cccc(/C=N/N2CCN(c3ccccc3OC)CC2)c1	BAZ2B block inconclusive, G9a block inconclusive, JMJD2A Tudor inh 44.7µM
CCOC(=O)c1c(CN2CCN(c3ccccc3)CC2)oc2cc(Br)c(O)cc12	BAZ2B block inconclusive, G9a block 50µM, JMJD2A Tudor inh 50µM
Cc1ccnc(NC(=O)COC(=O)c2ccc(F)cc2F)n1	none
COc1ccc(C2Nc3ccccc3C(=O)N2CCO)cc1COc1ccc(NC(C)=O)cc1 (stereo not drawn)	JMJD2A Tudor inh 79µM (no result: VDR inh, BAZ2B block, G9a block, PLK1 PBD inh, HP1b chromo inh)
CC(CN1CCN(C)CC1)OC(=O)c1ccccc1Cl (stereo not drawn)	BAZ2B block inconclusive, G9a block 50.1µM, JMJD2A Tudor inh 79.4µM, PLK1 PBD inh inconclusive
O=C(C[n+]1ccc(Cc2ccccc2)cc1)Nc1ccc([N+](=O)[O-])cc1Cl	none
COc1ccc(-n2c(=O)cnc3cnc(OC)nc32)cc1	none (no result: BAZ2B block, JMJD2A Tudor inh, PLK1 PBD inh, HP1b chromo inh)
